29 molecules from paper PMC12136788 can be followed below.

B1: chr8:7990417:7990620:-|CDS|ENSG00000205989|control|control|control (ssRNA)
RNA: GGGAGUUCUACAGUCCGACGAUCGAUGUCUGCAACAUAGUAGAAGAUCAAAUUGGUGCCUGCCGAAGAAGGAUGAAGUGCUGUAGAGCAUGGUGGAUUUUAAUGCCAAUUCCAACACCACUUAUCAUGUCAGAUUAUCAAGAACAACAGAGGAUUGAGCAUCA
B2: chr20:37241422:37241523:+|3pUTR|ENSG00000118705|msi1_unk|FALSE|overlapping (ssRNA)
RNA: GGGAGUUCUACAGUCCGACGAUCGUAUGAGAAGAAAAAUGGAAAAAAAAAACUUUAUUUAAAAAAGAAAAAAGUCCAGAUUGUAGUUAUACUUUUGCUUGUUUUUCAGUUUCCCCAACACACAGCAGAUACCUGGUGAGCUCACAACAGAGGAUUGAGCAUCA
B3: chr8:80500255:80500365:+|CDS|ENSG00000205189|unk|total|mutant (ssRNA)
RNA: GGGAGUUCUACAGUCCGACGAUCGAAAAACCAAACUACAAAAAGAUUUAUUUAUAAUAUUCCACCUAAUAAUGAAACGAAUUCCGAAGAUUGCUCAGUAAUGCAGCCACCUGUUGCCUAUCCAGAAGAAAAUACACUACUCAUCAACAGAGGAUUGAGCAUCA
B4: chr2:30158716:30158817:+|CDS|ENSG00000119801|msi1|total|mutant (ssRNA)
RNA: GGGAGUUCUACAGUCCGACGAUCGUUUGCCACUGAAGACAGCCAGCGAUAUAAGGAAGGCCGCGUGAUCCUGGAACGUGCUCCCGUUCGAGAGAGUGAGGGCUUUGAGGAGCAUGUACCAUCUGAUAACUCUUGAAGAUACAGCAACAGAGGAUUGAGCAUCA
B5: chr5:115137525:115137627:-|CDS|ENSG00000152503|unk|FALSE|unique (ssRNA)
RNA: GGGAGUUCUACAGUCCGACGAUCUUUAGCAGAAGAGGCUAUUCUUUGUUUUAUCUUAGUGUAAUGGAGAUACUGUUUUUUCUUAGUGUAAUGGAGAGAGGGCUAAAGAAGAAGCAAUUACACAUUUUGAAAAGCUCUUUGAAGCAACAGAGGAUUGAGCAUCA
B6: ENSG00000115904:stop:overlap|stop_codon|ENSG00000115904|stop_codon|NA|stop_codon (ssRNA)
RNA: GGGAGUUCUACAGUCCGACGAUCUUUUGCAACGAAUGGAAGAAUUUAUUGGAACAGUAAGAGAGCUGUACAGCCAUCAGAAUUAGUUGGAAGUGUGUGGACAAAAGAAGACAAAGAAAUUAACUCUCCUAAUCUUCUGAAAAUCAACAGAGGAUUGAGCAUCA
B7: chr5:52955293:52955406:+|3pUTR|ENSG00000213949|unk|FALSE|unique (ssRNA)
RNA: GGGAGUUCUACAGUCCGACGAUCUACCAACCAGUGUGAGCUGACUUCAGCACACCACUGAGACAGAUUACACGAUAGACAGAUAGAUAGAUAGAUAGAUAGAUAGAUAGAUAGAUAGAUAGAUAGAUAUUGAUAGAGAACAUGCAACAGAGGAUUGAGCAUCA
B8: chr12:122341087:122341188:-|CDS|ENSG00000130779|unk|FALSE|bound_elsewhere (ssRNA)
RNA: GGGAGUUCUACAGUCCGACGAUCAGAAUUUGCUGAACUAAAAACACAAAUAGAGAAAAUGAGACUAGAUUACCAACACGAAAUAGAAAAUUUGCAGAAUCAACAAGACUCUGAACGGGCUGCCCAUGCUAAAGAGAUGGAAGCCAACAGAGGAUUGAGCAUCA
B9: chr12:122341087:122341188:-|CDS|ENSG00000130779|unk|total|mutant (ssRNA)
RNA: B8 RNA with U50C, A51C, U65C, A66C, U83C, A84C
B10: ENSG00000136451:be:win_1001|CDS|ENSG00000136451|bound_else_gene|NA|bound_elsewhere_windowed (ssRNA)
RNA: GGGAGUUCUACAGUCCGACGAUCACCAAAAGCAGCAGCAGCAGCAGCAGCAGCAGCAGCAGCAGCAGCAACAACAACAACAACAACAUGUGACAAGCUGGCCAGGGAAGCAAGUAGAAACACUGAGACUGUGGGAAGAAGCUGCAACAGAGGAUUGAGCAUCA
B11: chr15:56434137:56434395:-|CDS|ENSG00000138587|control|control|control (ssRNA)
RNA: GGGAGUUCUACAGUCCGACGAUCAGAGGAAGAGGAGAACUUUAGAAAAACUAUGCUAGCUAAAUUUGCUGAGGAUGAUCGAAUAGAAUUAAUGAAUGCUCAGAAACAAAGAAUGAAGCAGCUGGAACACAGGAGGGCUGUGGACAACAGAGGAUUGAGCAUCA
B12: chr5:52955293:52955406:+|3pUTR|ENSG00000213949|unk|total|mutant (ssRNA)
RNA: GGGAGUUCUACAGUCCGACGAUCUACCAACCAGUGUGAGCUGACUUCAGCACACCACUGAGACAGAUUACACGACCGACAGACCGACCGACCGACCGACCGACCGACCGACCGACCGACCGACCGAUAUUGACCGAGAACAUGCAACAGAGGAUUGAGCAUCA
B13: chr5:136977529:136977630:-|3pUTR|ENSG00000152377|msi1|FALSE|unique (ssRNA)
RNA: GGGAGUUCUACAGUCCGACGAUCACAAGCCAUCUCUUUCAUUUCUGCUUGAAGCCCCUUGGCUGCAGCAAUCCUGUCUGCCAUAGGUUUCUUCCUUCCUUACCUACUCAAGGGCUUUUUCUAAGGCAUGCACACAUAUCUCCUCAACAGAGGAUUGAGCAUCA
B14: chr12:100625254:100625355:+|3pUTR|ENSG00000139354|unk|total|mutant (ssRNA)
RNA: GGGAGUUCUACAGUCCGACGAUCAUAUGUAUUAAAUAUGGAGUUCAUAUACCUGCUAAUAUCAACGGUGGUGCUCUUACUAUCCGUUAAUUGCAUUUUGGUUAAAAAAAAAAAAGCAACAGUUUGGCACUUGUCCUACAAAAGCAACAGAGGAUUGAGCAUCA
B15: chr3:48857559:48857660:-|3pUTR|ENSG00000178537|unk|total|mutant (ssRNA)
RNA: GGGAGUUCUACAGUCCGACGAUCGGCUGAAGGCUGCUCAAGUUCACUUCUGGAUGCUGGAAGCUGUCGUUGAGGAGAAGGAGCCGUAAGCAGAACUAAGCAGUCUUGGAGGGCAAGGGGAGGGGAAUGGUGAGAUCCGAGCCCCAACAGAGGAUUGAGCAUCA
B16: chr2:20282997:20283108:-|CDS|ENSG00000055917|unk|total|mutant (ssRNA)
RNA: GGGAGUUCUACAGUCCGACGAUCACUAAUCUGCAAUCUAAUUCAUUUUAUGGAAGCAGUUCUUUGACUAACCGCUCCCAGAGCCGUUCUUUAUUUUCUCAUGGACCUGGUCAACCUGGAAGUACAUCUCUUGGCUUUGGAAGUCAACAGAGGAUUGAGCAUCA
B17: chr17:10306458:10306629:-|CDS|ENSG00000006788|control|control|control (ssRNA)
RNA: GGGAGUUCUACAGUCCGACGAUCCCACCUGGAGCGGAUGAAGAAGAACCUGGAGCAGACGGUGAAGGACCUGCAGCACCGUCUAGAUGAGGCUGAACAACUGGCGCUGAAGGGCGGGAAGAAGCAGAUCCAGAAACUGGAGAACAACAGAGGAUUGAGCAUCA
B18: ENSG00000136451:be:win_3801|3pUTR|ENSG00000136451|bound_else_gene|NA|bound_elsewhere_windowed (ssRNA)
RNA: GGGAGUUCUACAGUCCGACGAUCACCCCUAAGCUAGAAUGUGGUUGUCAGAACCCUGAAAGUAUUAGUUCUAAAAAAAAAAAGAUAUAUACUAGAAGUAAUUGUUUUAUCAAUUCAUUGUAUAAUAAACAGGAGUGAGACUUCCAACAGAGGAUUGAGCAUCA
B19: chr3:45823315:45826332:-|three_prime_utr|ENSG00000163818|control|control|control (ssRNA)
RNA: GGGAGUUCUACAGUCCGACGAUCUCAGGCAUGUAUUUUGAAAAGCAUUUUGUCAUAUCCCCUCUCCUUAUUUUUCUAAUAUUUAGACUUUGAAUAUUUAGAACUAGAGUUCCUAUUUUCAGCUAGUUGAAAACAGAGAAAACCCAACAGAGGAUUGAGCAUCA
B20: chr17:57972098:57972209:-|3pUTR|ENSG00000136451|unk|total|mutant (ssRNA)
RNA: GGGAGUUCUACAGUCCGACGAUCCCCGAAUGUGGUUGUCAGAACCCUGAAAGUAUCCGUUCUAAAAAAAAAAAGAUAUAUACCCGAAGUAAUUGUUUUAUCAAUUCAUUGUAUAAUAAACAGGAGUGAGACUUCAUUGUAUGACAACAGAGGAUUGAGCAUCA
B21: chr17:57972098:57972209:-|3pUTR|ENSG00000136451|unk|FALSE|bound_elsewhere (ssRNA)
RNA: B20 RNA with C25U, C26A, C56U, C57A, C83U, C84A
B22: chr18:2804133:2804242:+|3pUTR|ENSG00000101596|unk|FALSE|unique (ssRNA)
RNA: GGGAGUUCUACAGUCCGACGAUCGGUUAAAGAGAAAUGACUUUUUAGGAACUAGACUUGAACGUAUAAUUAAUAUGUGGAACUAGUUUGCUUUUAUAAUUCAUUGUAUCAAGAAGGAGUCAUGUUUUAAAUCCAAGGCAUUGACAACAGAGGAUUGAGCAUCA
B23: chr8:72021249:72022905:-|three_prime_utr|ENSG00000104321|control|control|control (ssRNA)
RNA: GGGAGUUCUACAGUCCGACGAUCGCAGAUAUGUUCAAAUUGGACUGGACUUUGAUGAGAUAUAAUCUCAUUAUUUGAAUGGGUAGAAAAUGAAUUUGCUAGAACACACAUUUUUAAUGAAAAGAAGUAAUAAAUGUAACUAUUCAACAGAGGAUUGAGCAUCA
B24: chr7:152122106:152122213:+|3pUTR|ENSG00000178234|unk|FALSE|unique (ssRNA)
RNA: GGGAGUUCUACAGUCCGACGAUCAGUGGUUUUUAUCUGAUCAGGAACUUGUCAUGAUUUCCUUUCUUAGACUUCAUAGGAGAUAGUGCUUUAAAAAAAAAAAAAACUUCUAUUAUUUGUUUAGUAUGUUGUAAGUAGAUCAUUCAACAGAGGAUUGAGCAUCA
B25: ENSG00000186472:stop:overlap|stop_codon|ENSG00000186472|stop_codon|NA|stop_codon (ssRNA)
RNA: GGGAGUUCUACAGUCCGACGAUCUUUCUUGUAAAUGGAAAUUUUAUCAUGUGUAUAGAUUCUGUAGCAUGCUUUUCUUUAUUUAGUUUUACUUUAUUCCUUUAUUGUUCUGUUUCUUGAUUGUUUGCUUGAUUUGUUUGGUGUCAACAGAGGAUUGAGCAUCA
B26: chr1:67413009:67413110:-|3pUTR|ENSG00000142864|unk|total|mutant (ssRNA)
RNA: GGGAGUUCUACAGUCCGACGAUCCUGAAUUUUAUCUGUUUUAAAAAUGAACUUCUCCCGCUACACAGAAGUAACAAAUAUGGCCGUCAGUUUUGUAUUCCGAAAUGUAUUGGCCGCAGGGAUGUUUUCAUAAUUUUCAGAGAUCAACAGAGGAUUGAGCAUCA
B27: chr7:152122106:152122213:+|3pUTR|ENSG00000178234|unk|total|mutant (ssRNA)
RNA: B24 RNA with U67C, A68C, U76C, A77C, U83C, A84C, U121C, A122C, U135C, A136C
B28: chr1:67413009:67413110:-|3pUTR|ENSG00000142864|unk|FALSE|unique (ssRNA)
RNA: B26 RNA with C83U, C84A, C99U, C100A, C113U, C114A
B29: ENSG00000136451:be:win_3751|3pUTR|ENSG00000136451|bound_else_gene|NA|bound_elsewhere_windowed (ssRNA)
RNA: GGGAGUUCUACAGUCCGACGAUCCUCCACAGUGGUCCAAGGAGCAGUCCUCAGUGGGGGCAGGUGUGGGCCCUACCCCUAAGCUAGAAUGUGGUUGUCAGAACCCUGAAAGUAUUAGUUCUAAAAAAAAAAAGAUAUAUACUACAACAGAGGAUUGAGCAUCA

Changes are numbered by the printed parent chain. Whole data set: some 5,800 sequences, median “enrichment r” near 0.54, cut for the highest 2% near 16. The entries come from a sample that favours the highest values as a whole.

For this test, the target named is MSI1 full-length (mouse, UniProt Q61474 1-362). In words: nsRBNS (natural sequence RNA bind-n-seq); RBNS binding buffer (assumed for nsRBNS): 25 mM Tris pH 7.5, 150 mM KCl, 3 mM MgCl2, 0.01% Triton X-100, 500 ug/ml BSA, 20 U/ml SUPERase-In, 4 C; UNK is unkempt and MSI1 is Musashi-1; names of the RNAs are library labels; protein concentration not given here; high values mean tight binding.
Sequence of MSI1 full-length (Q61474 whole entry): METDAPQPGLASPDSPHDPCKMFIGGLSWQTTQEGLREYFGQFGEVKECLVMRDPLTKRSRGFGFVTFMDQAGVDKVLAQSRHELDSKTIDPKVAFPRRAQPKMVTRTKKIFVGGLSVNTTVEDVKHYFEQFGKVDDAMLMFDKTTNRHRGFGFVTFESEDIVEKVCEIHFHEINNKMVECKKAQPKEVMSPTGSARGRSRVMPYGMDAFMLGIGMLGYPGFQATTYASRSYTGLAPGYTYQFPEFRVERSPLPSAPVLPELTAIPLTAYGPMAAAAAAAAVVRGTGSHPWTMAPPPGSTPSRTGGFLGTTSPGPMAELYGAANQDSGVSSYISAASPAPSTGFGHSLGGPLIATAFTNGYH
B1 yielded a binding signal of 0.446 enrichment R. For the molecule B2, the binding signal stood at 1.41 enrichment R. B3: the binding signal came to 3.62 enrichment R. B4 registered a binding signal of 0.472 enrichment R. On to B5, for which the binding signal was determined as 2.18 enrichment R.

Regarding B6, the binding signal amounted to 1.25 enrichment R. B7: the binding signal came to 67 enrichment R. Molecule B8 registered a binding signal of 16.5 enrichment R. Next, B9: 0.402 enrichment R; B10: 0.597 enrichment R. In the case of B11, the binding signal stood at 3.42 enrichment R. B12: the binding signal is 0.369 enrichment R.

In turn, B13 showed a binding signal of 0.506 enrichment R. The molecule B14 returned a binding signal of 0.371 enrichment R.

The molecule B15 displayed a binding signal of 0.595 enrichment R. The molecule B16 yielded a binding signal of 0.305 enrichment R. In the case of B17, the binding signal was 0.485 enrichment R.

Molecule B18 yielded a binding signal of 16.4 enrichment R. Molecule B19 had a binding signal of 5.79 enrichment R. As for B20, the figure is 0.711 enrichment R; as for B21, 29.3 enrichment R.

Consider B22, for which the binding signal turned out to be 1.24 enrichment R.

With B23, the binding signal is 2.75 enrichment R. In the case of B24, the binding signal is 20.2 enrichment R. Take B25: the binding signal came out at 0.35 enrichment R. For B26, the binding signal was 0.413 enrichment R.

B27: the binding signal turned out to be 1.74 enrichment R. Consider B28, for which the binding signal was found to be 41.4 enrichment R.

Take B29: the binding signal amounted to 1.89 enrichment R.
